Measured values as given in the supplement of paper PMC10127200.
Where a name gives a salt, the structure may show the parent alone.

Tests used:
Assay in all cases: Euclidean distance of Cell Painting phenotypic profile (signed KS, 77 features) to DMSO centroid (dimensionless distance); 5 or 10 uM (library dependent); higher = stronger phenotypic change vs DMSO (phenoactivity)
Conditions in all cases: 48 h
786-O = system: 786-O
Summary of the method: (§1)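 Library compounds were applied at 10 or 5 uM, depending on the library, with 0.1% DMSO final, for 48 h to five cancer lines and a healthy fibroblast line. After staining, cells were imaged confocally at 20X across 9 fields per well, and Harmony extracted 77 features, each scored as a signed Kolmogorov-Smirnov statistic against vehicle wells on the same plate. Phenoactivity is the Euclidean distance between each profile and the median vehicle profile, with profiles first plate-position corrected, correlation-weighted and averaged over replicates at the top dose.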

A549 = system: A549
Summary of the method: as §1

DU145 = system: DU145
Summary of the method: as §1

FB = system: FB
Summary of the method: as §1

HEPG2 = system: HEPG2
Summary of the method: as §1

OVCAR4 = system: OVCAR4
Summary of the method: as §1

Row | Structure (SMILES) | Euclidean distance (786-O) | Euclidean distance (A549) | Euclidean distance (DU145) | Euclidean distance (FB) | Euclidean distance (HEPG2) | Euclidean distance (OVCAR4)
1 | CC(c1cc2ccccc2s1)N(O)C(N)=O (stereo not given) [Zileuton] | 1.8 | 0.949 | 0.621 | 1.2 | 1.12 | 1.11
2 | O=C(NCC(O)CO)c1c(I)c(C(=O)NCC(O)CO)c(I)c(N(CCO)C(=O)CO)c1I (stereo not given) [Ioversol] | 0.684 | 0.636 | 0.983 | 0.679 | 0.876 | 1.14
3 | NCc1ccc(S(N)(=O)=O)cc1 [Mafenide Acetate] | 0.874 | 0.744 | 1.24 | 1.07 | 0.456 | 0.942
4 | CC(C)[C@H]1C(=O)N[C@@H](CCCNC(=N)N)C(=O)NCC(=O)N[C@@H](CC(=O)O)C(=O)N[C@H](Cc2ccccc2)C(=O)N1C [Cilengitide] | 2.25 | 1.28 | 0.875 | 1.15 | 4.37 | 2.86
5 | O=C(O)C1=C(CSc2nnnn2CS(=O)(=O)O)CS[C@@H]2[C@H](NC(=O)[C@H](O)c3ccccc3)C(=O)N12 [Cefonicid sodium] | 0.931 | 0.892 | 0.858 | 1.26 | 0.665 | 1.46
6 | C[C@H](NC(=O)[C@@H](Cc1ccc2ccccc2c1)NC(=O)[C@@H](C)N)C(=O)N[C@@H](Cc1c[nH]c2ccccc12)C(=O)N[C@H](Cc1ccccc1)C(=O)N[C@@H](CCCCN)C(N)=O | 1.39 | 0.626 | 1.01 | 0.873 | 2.01 | 1.29
7 | C=CCc1cccc(/C=N/NC(=O)CN2CCN(Cc3ccccc3)CC2)c1O | 2.25 | 2.14 | 1.28 | 1.79 | 2.31 | 2.68
8 | CC1=C(/C=C/C(C)=C/C=C/C(C)=C\C(=O)O)C(C)(C)CCC1 [Isotretinoin] | 1.68 | 1.11 | 1.24 | 1.94 | 1.63 | 1.46
9 | CNC(=O)c1ccc(C)c(-n2c(C)cc(OCc3ccc(F)cc3F)c(Br)c2=O)c1 | 1.33 | 1.29 | 0.844 | 1.55 | 1.94 | 1.07
10 | CC(=O)Oc1cc(C(F)(F)F)ccc1C(=O)O [Triflusal] | 1.03 | 1.2 | 0.857 | 0.956 | 0.829 | 1.16
11 | CCN(C(=O)c1c(O)c2c(Cl)cccc2n(C)c1=O)c1ccccc1 [Laquinimod] | 0.923 | 0.95 | 0.863 | 0.902 | 0.638 | 1.25
12 | CC(C)N(CCCCOCC(=O)NS(C)(=O)=O)c1cnc(-c2ccccc2)c(-c2ccccc2)n1 [Selexipag] | 0.931 | 1.04 | 0.729 | 1.31 | 0.663 | 1.65
13 | CC(C)C[C@H](NC(=O)[C@H](Cc1ccccc1)NC(=O)c1cnccn1)B(O)O [Bortezomib] | 5.28 | 3.87 | 6.56 | 6.53 | 4.55 | 5.51
14 | CCCCCC(=O)O[C@]1(C(C)=O)CC[C@H]2[C@@H]3CCC4=CC(=O)CC[C@]4(C)[C@H]3CC[C@@]21C [Hydroxyprogesterone caproate] | 0.774 | 1.41 | 2.27 | 1.18 | 0.603 | 0.921
15 | CN(C)CCCN1c2ccccc2CCc2ccccc21 [Imipramine HCl] | 1.05 | 0.896 | 1.15 | 1.55 | 1.13 | 1.33
16 | CC(C(=O)O)c1cccc(C(=O)c2ccccc2)c1 (stereo not given) [Ketoprofen] | 1.28 | 0.765 | 2.29 | 0.989 | 0.77 | 1.42
17 | CCO[C@@H]1OC(=O)C[C@@H]1NC(=O)[C@@H]1CCCN1C(=O)[C@@H](NC(=O)c1ccc(N)c(Cl)c1)C(C)(C)C | 0.836 | 1.87 | 2.17 | 1.85 | 1.04 | 1.35
18 | NCCS(=O)(=O)O [Taurine] | 1.5 | 0.858 | 1.34 | 0.921 | 0.768 | 1.35
19 | Nc1nc(OCc2cc(Br)cs2)c2[nH]cnc2n1 [Lomeguatrib] | 1.07 | 1.13 | 1.15 | 1.29 | 0.861 | 1.04
20 | Cc1ccc(S(=O)(=O)c2ccc([N+](=O)[O-])o2)cc1 | 6.48 | 1.74 | 3.22 | 5.11 | 1.81 | 6.14
21 | CCn1c(=O)c(-c2cc(NC(=O)Nc3ccccc3)c(F)cc2Br)cc2cnc(NC)cc21 | 1.21 | 1.59 | 1.77 | 2.62 | 1.61 | 1.1
22 | NC(=O)c1ccc(N(C(N)=O)c2c(F)cccc2F)nc1-c1ccc(F)cc1F | 1.24 | 1.16 | 1.41 | 1.37 | 0.723 | 1.18
23 | O=C1[C@H](Cc2ccc(O)cc2)N2C(=O)CCN(C(=O)NCc3ccccc3)[C@H]2CN1Cc1cccc2ccccc12 | 2.87 | 2.53 | 1.39 | 3.88 | 1.43 | 2.09
24 | C[C@H]1CNCCCN1S(=O)(=O)c1cccc2cncc(F)c12 [Ripasudil (K-115) hydrochloride dihydrate] | 2.28 | 0.784 | 2.78 | 2.01 | 1.34 | 1.12
25 | NS(=O)(=O)c1cc2c(cc1Cl)NC(C1CC3C=CC1C3)NS2(=O)=O (stereo not given) [Cyclothiazide] | 1.37 | 0.917 | 0.711 | 1.07 | 0.641 | 2.44

Row | Structure (SMILES) | Euclidean distance (786-O) | Euclidean distance (A549) | Euclidean distance (DU145) | Euclidean distance (FB) | Euclidean distance (HEPG2) | Euclidean distance (OVCAR4)
26 | CCCN(CCC)CCc1cccc2c1CC(=O)N2 [Ropinirole HCl] | 1.32 | 1.01 | 0.736 | 1.3 | 0.483 | 1.2
27 | COc1ccc([C@@H]2CC(=O)c3c(O)cc(O)cc3O2)cc1O [Hesperetin] | 1.32 | 0.944 | 1.21 | 1.47 | 1.37 | 1.23
28 | Cc1ncc([N+](=O)[O-])n1CCO [Metronidazole] | 0.797 | 0.775 | 0.948 | 1.08 | 0.943 | 1.6
29 | N=C(N)NC(=O)Cc1c(Cl)cccc1Cl [Guanfacine Hydrochloride] | 1.58 | 0.941 | 1.05 | 1.09 | 0.41 | 0.929
30 | COc1ccc2[nH]c([S+]([O-])Cc3ncc(C)c(OC)c3C)nc2c1 (stereo not given) [Omeprazole] | 3.37 | 2.83 | 3.32 | 3.97 | 4.04 | 2.98
31 | CC(C)OC(=O)OCOP(=O)(CO[C@H](C)Cn1cnc2c(N)ncnc21)OCOC(=O)OC(C)C [Tenofovir Disoproxil Fumarate] | 3.16 | 2.92 | 1.88 | 3.17 | 3.46 | 2.99
32 | CN1CCCN=C1/C=C/c1cccc(O)c1 [Oxantel Pamoate] | 0.869 | 0.907 | 0.598 | 0.7 | 0.882 | 0.824
33 | CSc1nc2cc(Cl)c(Oc3cccc(Cl)c3Cl)cc2[nH]1 [Triclabendazole] | 1.55 | 0.638 | 1.65 | 1.07 | 1.43 | 0.772
34 | O=C(O)CSCC(=O)NC1CCSC1=O (stereo not given) [Erdosteine] | 0.988 | 1.09 | 1.06 | 1.07 | 1.27 | 1.1
35 | CC(C)(CO)[C@@H](O)C(=O)NCCC(=O)O [D-Pantothenate Sodium] | 1.18 | 0.904 | 1.05 | 1.15 | 0.523 | 1.33
36 | OCCn1cc(-c2ccc3c(c2)CC/C3=N\O)c(-c2ccncc2)n1 | 1.79 | 0.879 | 1.22 | 1.93 | 0.823 | 1.88
37 | O=c1c2ccccc2nc2n1CCc1c-2[nH]c2ccccc12 [Rutaecarpine] | 0.752 | 1.05 | 1.52 | 1.22 | 1.08 | 1.48
38 | CC(C)CCCC(C)N (stereo not given) [Octodrine (2-Amino-6-methylheptan)] | 1.17 | 0.649 | 0.851 | 1.24 | 1.34 | 1.4
39 | CC#C[C@]1(O)CC[C@H]2[C@@H]3CCC4=CC(=O)CCC4=C3[C@@H](c3ccc(N(C)C)cc3)C[C@@]21C [Mifepristone] | 1.22 | 1.62 | 1.48 | 1.13 | 1.01 | 1.14
40 | CCN1CCC[C@H]1CNC(=O)c1cc(S(N)(=O)=O)ccc1OC [Levosulpiride] | 1.03 | 0.793 | 1.14 | 0.991 | 1.73 | 1.77
41 | COc1cc2nc(N3CCN(C(=O)C4CCCO4)CC3)nc(N)c2cc1OC (stereo not given) [Terazosin HCl] | 1.12 | 0.699 | 0.618 | 1.15 | 1.33 | 1.01
42 | O=c1cc(CO)occ1O [Kojic acid] | 1.24 | 0.713 | 0.837 | 0.833 | 0.625 | 1.14
43 | Nc1nc(=O)n([C@@H]2CS[C@H](CO)O2)cc1F [Emtricitabine] | 1.06 | 0.783 | 0.954 | 0.924 | 0.432 | 1.08
44 | O=C(O)[C@@H]1CCCN1 [L-Proline] | 1.26 | 0.98 | 1.37 | 1 | 0.823 | 0.766
45 | Nc1c(CC(=O)O)cccc1C(=O)c1ccccc1 [Amfenac Sodium Monohydrate] | 1.3 | 0.843 | 0.909 | 1.46 | 0.424 | 1.11
46 | CC/C(=C(\c1ccc(O)cc1)c1ccc(OCCN(C)C)cc1)c1ccccc1 [4-Hydroxytamoxifen] | 3.21 | 2.74 | 2.16 | 2.61 | 4.31 | 2.89
47 | CO/N=C(\C(=O)N[C@@H]1C(=O)N2C(C(=O)O)=CCS[C@H]12)c1csc(N)n1 [Ceftizoxime sodium] | 0.557 | 0.807 | 1.33 | 1.07 | 0.578 | 0.958
48 | O=c1ccn(C2OC(COP(=O)(O)O)C(O)C2O)c(=O)[nH]1 (stereo not given) [Uridine 5'-monophosphate] | 1.18 | 1.21 | 1.33 | 1.3 | 1.01 | 1.23
49 | COc1ccc(CNCc2cccc3ccccc23)cc1 | 1.72 | 1.46 | 0.984 | 1.27 | 0.933 | 1.04
50 | Cc1cc2c(cc1CC(=O)c1sccc1S(=O)(=O)Nc1onc(C)c1Cl)OCO2 [Sitaxentan sodium] | 0.839 | 0.821 | 0.942 | 0.796 | 0.95 | 1.46
